The values that follow come from PubChem BioAssay (Tox21).

Structures are written as SMILES. Unmarked numbers belong to inactive results. Inconclusive results are not listed. Active and inactive are the calls of the source. Unless noted, calls follow the shape of the dose curve; as a rule, active = well fitted curve in the direction sought with a large enough effect in the repeat runs; inconclusive = weak or mixed curves; inactive = no such curve, though single readings can be large; an effect the other way counts as inactive or inconclusive.

Test [1] in a line: qHTS assay to test for compound auto fluorescence at 535 nm (green) in HEK293 cells (AID 720680).
The nature of test [2]: qHTS assay to test for compound auto fluorescence at 460 nm (blue) in HEK293 cell free culture (AID 720681). The procedure, abridged: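 Test compounds were pinned into cell-free culture medium (DMEM with 10% FBS) and fluorescence was read directly at Ex/Em 405/460 nm. Signals were expressed as fluorescence equivalents of triamterene, with DMSO vehicle as control.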
Test [3] is described as follows: qHTS assay to test for compound auto fluorescence at 535 nm (green) in HEK293 cell free culture (AID 720682). The procedure, abridged: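 Green-label autofluorescence (485 nm excitation, 535 nm emission) measured on compound added to cell-free culture medium (DMEM, 10% FBS). Output is expressed relative to fluorescein.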
Test [4] can be described thus: qHTS assay to test for compound auto fluorescence at 590 nm (red) in HEK293 cell free culture (AID 720683). The procedure, abridged: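 Tox21 10K library compounds were pinned into cell-free DMEM with 10% FBS and fluorescence was read at excitation 540 nm. Activity is expressed as Rose Bengal sodium equivalency.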
The nature of test [5]: qHTS assay to test for compound auto fluorescence at 590 nm (red) in HepG2 cell free culture (AID 720684). An outline of the steps:
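Ex 540 / Em 590 nm read of compound in cell-free MEM (10% FBS). Rose Bengal sodium reference.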

The nature of test [6]: qHTS assay to test for compound auto fluorescence at 460 nm (blue) in HepG2 cell free culture (AID 720685). The procedure, abridged:
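Cell-free plates of MEM plus 10% FBS received 23 nL compound or DMSO vehicle; blue-channel (405/460 nm) intensity scored against triamterene as reference fluorophore.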

Test [7] is described as follows: qHTS assay to test for compound auto fluorescence at 535 nm (green) in HepG2 cell free culture (AID 720686).
Test [8] is described as follows: qHTS assay to test for compound auto fluorescence at 460 nm (blue) in HepG2 cells (AID 720687). The procedure, abridged:
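Cells (2,000/well in MEM with 10% FBS) attached overnight at 37 C, then were exposed to compound or DMSO for 1 hr at 37 C, 5% CO2. Fluorescence read at Ex/Em 405/460 nm, expressed as triamterene-equivalent signal.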

Test [9] addresses Glucocorticoid receptor (Homo sapiens) (UniProt P04150). As to the kind of experiment: qHTS assay to identify small molecule agonists of the glucocorticoid receptor (GR) signaling pathway (AID 720691; active = well fitted activation curve with a large enough effect in the signal ratio in the repeat runs, not every such curve was filed as active; the % refers to the signal ratio). An outline of the steps:
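Cells: GR-bla HeLa, endogenous GR with stably integrated GRE-beta-lactamase reporter. Treatment 18 h, 37 C, compounds delivered in DMSO. Detection via LiveBLAzer B/G FRET substrate, 2 h RT, fluorescence intensity.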

For test [10] the target is unchanged. The experiment in a line: qHTS assay to identify small molecule antagonists of the glucocorticoid receptor (GR) signaling pathway (AID 720692; active = well fitted inhibition curve with a large enough effect in the signal ratio in the repeat runs, not every such curve was filed as active; the % refers to the signal ratio). The procedure, abridged:
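Quantitative HTS in antagonist format: HeLa cells expressing endogenous GR and a stably integrated GRE-bla reporter, stimulated with 5 nM dexamethasone (final) alongside test compounds for 18 h.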

Test [11] can be described thus: qHTS assay to identify small molecule antagonists of the glucocorticoid receptor (GR) signaling pathway - cell viability counter screen (AID 720693). Also: nearly all actives have a fitted effect of over 55% in size.
A short description of test [12]: qHTS assay for identifying genotoxic compounds that show differential cytotoxicity against isogenic chicken DT40 cell lines with known DNA damage response pathways - wild type cell line (AID 743012). Also: nearly all actives have a fitted effect of over 60% in size. Also: potency is read from the fitted curve at half-maximal effect. The procedure, abridged:
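Luminescent ATP viability signal (CellTiter-Glo, 30 min RT) recorded after wild type DT40 cells were incubated with compounds for 40 h at 37 C/5% CO2.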

A short description of test [13]: qHTS assay for identifying genotoxic compounds that show differential cytotoxicity against isogenic chicken DT40 cell lines with known DNA damage response pathways - Rev3 mutant cell line (AID 743014). Also: nearly all actives have a fitted effect of over 55% in size. Also: potency is read from the fitted curve at half-maximal effect.
Test [14] can be described thus: qHTS assay for identifying genotoxic compounds that show differential cytotoxicity against isogenic chicken DT40 cell lines with known DNA damage response pathways - Rad54/Ku70 mutant cell line (AID 743015). Also: nearly all actives have a fitted effect of over 60% in size. Also: potency is read from the fitted curve at half-maximal effect.
A short description of test [15]: qHTS assay to identify small molecule antagonists of the androgen receptor (AR) signaling pathway - cell viability counter screen (AID 743033; also: nearly all actives have a fitted effect of over 45% in size).
Test [16] can be described thus: qHTS assay to identify small molecule antagonists of the androgen receptor (AR) signaling pathway using the MDA cell line - cell viability counter screen (AID 743041; also: nearly all actives have a fitted effect of over 45% in size). The procedure, abridged: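 In this qHTS counter assay, fluorescence intensity after CellTiter-Fluor addition indicated viability of MDA-kb2 AR-luc cells given compounds and R1881 for 16 h at 37C.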

For test [17], the target named is Androgen receptor (Homo sapiens) (UniProt P10275). The experiment in a line: qHTS assay to identify small molecule antagonists of the androgen receptor (AR) signaling pathway (AID 743035; active = well fitted inhibition curve with a large enough effect in the signal ratio in the repeat runs, not every such curve was filed as active; the % refers to the signal ratio). An outline of the steps:
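Quantitative HTS of the Tox21 10K library used HEK293 AR-UAS-bla cells stimulated with R1881 alongside compound for 16 h at 37C, followed by beta-lactamase FRET detection (LiveBLAzer B/G, 2 h, RT).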

For test [18] the target is unchanged. As to the kind of experiment: qHTS assay to identify small molecule agonists of the androgen receptor (AR) signaling pathway (AID 743036; active = well fitted activation curve with a large enough effect in the signal ratio in the repeat runs, with a control signal flat, not every such curve was filed as active; the % refers to the signal ratio). An outline of the steps: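 AR-UAS-bla HEK293 cells, plated 4 h before dosing, were treated with compound for 16 h at 37C. beta-Lactamase reporter read after 2 h with LiveBLAzer B/G FRET substrate at room temperature.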
The target is the same in test [19]. As to the kind of experiment: qHTS assay to identify small molecule agonists of the androgen receptor (AR) signaling pathway using the MDA cell line (AID 743040; also: nearly all actives have a fitted effect of over 20% in size). An outline of the steps: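 Cell-based luciferase reporter: MDA-kb2, MMTV promoter (AR + GR response elements). 16 h compound exposure at 37C; ONE-Glo, 30 min RT, luminescence.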
Test [20] has the same target. As to the kind of experiment: qHTS assay to identify small molecule antagonists of the androgen receptor (AR) signaling pathway using the MDA cell line (AID 743042; also: nearly all actives have a fitted effect of over 55% in size). An outline of the steps: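 MDA-kb2 cells (human breast carcinoma, stably carrying an MMTV-luciferase reporter responsive to AR and GR) were plated at 3,000 cells/well and preincubated 5 hr at 37C, then given compound plus R1881 agonist for 16 h. ONE-Glo luminescence was read.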
% is scaled to controls: 0 for no effect and ±100 for the full control effect.

Chain of Androgen receptor (Homo sapiens) (P10275 whole entry, looked up): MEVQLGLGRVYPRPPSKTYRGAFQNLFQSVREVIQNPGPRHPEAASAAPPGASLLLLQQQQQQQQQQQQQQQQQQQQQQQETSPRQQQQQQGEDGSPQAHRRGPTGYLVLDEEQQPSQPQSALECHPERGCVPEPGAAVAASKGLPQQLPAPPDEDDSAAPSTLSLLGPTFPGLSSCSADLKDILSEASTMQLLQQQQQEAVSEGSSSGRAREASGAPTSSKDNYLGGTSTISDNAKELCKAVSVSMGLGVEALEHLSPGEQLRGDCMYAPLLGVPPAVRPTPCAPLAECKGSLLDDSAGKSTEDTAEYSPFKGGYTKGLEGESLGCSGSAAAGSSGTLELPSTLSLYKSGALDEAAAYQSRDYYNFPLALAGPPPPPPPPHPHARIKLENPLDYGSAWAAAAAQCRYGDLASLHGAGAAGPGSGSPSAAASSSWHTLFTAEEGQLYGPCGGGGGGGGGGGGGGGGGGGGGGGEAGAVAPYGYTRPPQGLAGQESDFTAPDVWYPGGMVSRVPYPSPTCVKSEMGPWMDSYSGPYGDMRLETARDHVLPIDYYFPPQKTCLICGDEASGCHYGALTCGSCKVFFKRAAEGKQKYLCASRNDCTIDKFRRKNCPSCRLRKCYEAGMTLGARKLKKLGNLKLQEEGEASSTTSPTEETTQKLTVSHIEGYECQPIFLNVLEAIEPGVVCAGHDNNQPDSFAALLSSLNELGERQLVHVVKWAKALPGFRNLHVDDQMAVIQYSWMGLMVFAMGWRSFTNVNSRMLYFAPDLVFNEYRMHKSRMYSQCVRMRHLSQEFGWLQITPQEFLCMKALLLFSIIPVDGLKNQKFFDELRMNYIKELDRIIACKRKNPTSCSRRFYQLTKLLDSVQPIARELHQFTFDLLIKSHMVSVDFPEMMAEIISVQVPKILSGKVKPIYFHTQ
Chain of Glucocorticoid receptor (Homo sapiens) (P04150 whole entry, looked up): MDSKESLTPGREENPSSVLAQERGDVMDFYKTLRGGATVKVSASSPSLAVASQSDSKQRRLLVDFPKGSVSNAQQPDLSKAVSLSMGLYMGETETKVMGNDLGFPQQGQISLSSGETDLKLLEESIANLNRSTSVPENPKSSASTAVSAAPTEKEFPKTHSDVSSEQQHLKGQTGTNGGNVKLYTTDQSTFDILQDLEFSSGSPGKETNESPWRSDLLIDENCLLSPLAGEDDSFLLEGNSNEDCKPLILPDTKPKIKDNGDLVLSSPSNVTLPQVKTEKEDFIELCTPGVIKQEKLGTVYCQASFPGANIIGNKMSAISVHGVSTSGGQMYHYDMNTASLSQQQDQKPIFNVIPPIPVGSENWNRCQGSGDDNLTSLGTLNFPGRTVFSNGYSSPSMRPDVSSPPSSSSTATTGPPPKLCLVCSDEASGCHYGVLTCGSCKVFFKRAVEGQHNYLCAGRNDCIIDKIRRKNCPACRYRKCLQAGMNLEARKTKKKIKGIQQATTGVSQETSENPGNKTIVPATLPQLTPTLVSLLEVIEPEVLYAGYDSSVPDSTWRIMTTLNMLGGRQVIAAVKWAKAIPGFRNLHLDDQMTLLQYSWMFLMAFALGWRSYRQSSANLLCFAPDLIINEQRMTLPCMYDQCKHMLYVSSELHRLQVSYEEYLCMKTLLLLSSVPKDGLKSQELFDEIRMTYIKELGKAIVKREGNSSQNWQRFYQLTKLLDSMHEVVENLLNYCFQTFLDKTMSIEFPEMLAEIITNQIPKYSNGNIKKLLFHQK

With `CN(C)CCCOc1nn(Cc2ccccc2)c2ccccc12`, the fluorescence, % of fluorescein in [1] was 0.0226% [at 18.6 µM]. For the same molecule, the fluorescence, % of fluorescent control in test [2] was -0.101% [at 18.6 µM]; in test [4] it was 0.117% [at 18.6 µM]; in test [6], -0.0147% [at 18.6 µM]; in test [8], -0.0064% [at 18.6 µM]. For the same molecule, the activity change in test [3] was -0.0035% [at 18.6 µM]. The fluorescence, % of Rose Bengal in test [5] is -0.0465% [at 18.6 µM]. Further, the fluorescence, % of fluorescein control in test [7] was 0.0194% [at 18.6 µM]. Also, the Potency entry in test [9], in test [10], in test [11], in [15] and in [16] was “inactive” in each case. Besides, the figures for the Potency in test [12], in test [13] and in [14] were 12.7 µM (active), 12.7 µM (active) and 11.4 µM (active), respectively.

As to `Cc1cccc(Oc2ccccc2)c1`, the result in test [1], in [3], in test [4], in [5] and in test [7] was inactive. Besides, the Potency result in test [2], in test [6], in [8], in test [9], in test [10] and in test [11] was “inactive” throughout. In addition, the Potency entry in [12], in test [13], in [14], in test [15] and in [16] was “inactive” throughout.

Take `CCOC(=S)SSC(=S)OCC`: the result in test [1], in test [3], in test [4], in [5] and in test [7] was inactive. Besides, the Potency result in [2], in [6], in test [8], in test [9], in test [10] and in [11] was “inactive” each time. Besides, the Potency result in test [12], in test [13], in [14] and in [16] was “inactive” each time.

Consider `CC(=O)SCc1ccco1`, for which the outcome in [1], in test [3], in [4], in [5], in [7] and in test [18] was inactive. Besides, the Potency result in [2], in test [6], in test [8], in test [9], in test [10] and in test [11] was “inactive” throughout. For the same molecule, the Potency result in test [12], in [13], in [14], in test [15], in [17] and in test [19] was “inactive” throughout. Also, the Potency entry in test [16] and in [20] was “inactive” in each case.

Regarding `Cc1cccc(C(C)(C)C)c1O`, the molecule was classed as inactive in test [1], in test [3], in [4], in test [5] and in [7]. For the same molecule, the Potency result in test [2], in test [6], in test [8], in [9], in test [10] and in test [11] was “inactive” each time. Further, the Potency result in test [12], in [13], in test [14], in test [15] and in test [16] was “inactive” throughout.

Turning to `CCCCCCCCCCCCCCC1CO1` (configuration not stated), the call in test [1], in test [3], in test [4], in [5] and in [7] was inactive. Also, the Potency entry in test [2], in test [6], in test [8], in test [9], in [10] and in test [11] was “inactive” throughout. For the same molecule, the Potency entry in test [12], in [13], in test [15] and in [16] was “inactive” each time.

`O=C(C(=O)c1ccc(Br)cc1)c1ccc(Br)cc1`: in [1], the fluorescence, % of fluorescein was -0.0337% [at 18.6 µM]. Besides, the fluorescence, % of fluorescent control in test [2] is -0.0047% [at 18.6 µM]; in [4], -0.0329% [at 18.6 µM]; in [6] it was -0.0311% [at 18.6 µM]; in test [8] it was 0.0185% [at 18.6 µM]. For the same molecule, the activity change in test [3] was 0.0143% [at 18.6 µM]. Also, the fluorescence, % of Rose Bengal in test [5] was -0.0316% [at 18.6 µM]. Also, in test [7], the fluorescence, % of fluorescein control is -0.0449% [at 18.6 µM]. The Potency entry in test [9], in test [10], in test [11], in test [12], in test [13] and in [15] was “inactive” throughout. For the same molecule, the Potency entry in test [17], in test [19], in [16] and in test [20] was “inactive” each time. In addition, the molecule was classed as inactive in [18].
